tim23-1 inh = tim23-1 yeast growth inhibition. S. cerevisiae tim23-1 growth, BacTiter-Glo luminescence, 24 h. inhibition, % at 20 µM. hit rate 1.3% among 330,000. AID 463212;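 active = growth inhibition of the mutant yeast at or above 50%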;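 also: temperature-sensitive mutant grown at 25 °C; plate controls were DMSO-treated mutant yeast for no effect and medium wells lacking yeast for full effect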
SUMO Mot1 rescue = blocks SUMOylation pathway, rescuing yeast Mot1-301 growth; S. cerevisiae Mot1-301 growth rescue, ATP luminescence, 38.5C; percent above DMSO median, 100 means doubled; growth rescue, % at 18.8 µM; hit rate 1% among 320,000;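 active = every valid replicate shows activation above 250% relative to neutral control wells; inactive = the rest, any valid replicate at or below 250%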;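 also: OY570 slx delta 5 strain wells were the positive control but not used for scaling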
PfHsp90 set2 = inhibits growth of yeast expressing Plasmodium falciparum Hsp90; S. cerevisiae expressing PfHsp90, BacTiter-Glo ATP, 48 h; yeast lacking PDR1 and PDR3 efflux regulators; inhibition, % at 9.4 µM; hit rate 0.32% among 310,000;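 active = every replicate shows inhibition above about 80%, whatever the replicate mean, limit read from the data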;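 also: 0% = DMSO neutral controls and 100% = 20 µM radicicol positive controls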
TIM10 inh = growth inhibitors of TIM10 yeast strain; S. cerevisiae TIM10 strain growth, BacTiter-Glo luminescence, 24 h; inhibition, % at 10 µM; hit rate 1.4% among 330,000; AID 463195;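 active = inhibition of 40% or more at the single tested concentration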;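 also: wild-type TIM10 isogenic control strain grown at permissive 25 °C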
tim10-1 inh = growth inhibitors of tim10-1 mutant yeast; S. cerevisiae tim10-1 ts strain growth, BacTiter-Glo, 24 h; inhibition, % at 20 µM; hit rate 2.2% among 330,000; AID 463190;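 active = inhibition of at least 40%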;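 also: mutant grown at 25 °C; 0% = DMSO wells with yeast and 100% = wells holding no yeast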
TIM10 conf = confirmation of TIM10 yeast growth inhibitors; shares compounds with TIM10 inh; S. cerevisiae tim10 strain growth, BacTiter-Glo luminescence, 24 h; inhibition, % at 10 µM; hit rate 63% among 4,600; AID 463215;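 active = inhibition of yeast growth at or above a set limit in either of two replicates at 10 µM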;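 also: this counterscreen used the strain with wild-type TIM10; 0% = yeast with DMSO and 100% = medium wells lacking yeast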
Numbers without * were called inactive. Sampled rows, rich in hits. Any-hit rate of the full collection: about 4.4%.

`CN(C)c1ccc(/C=N/NC(=O)c2ccc(-n3cnnn3)cc2)cc1` gave tim23-1 inh -15, SUMO Mot1 rescue 14, PfHsp90 set2 9, TIM10 inh -7 and tim10-1 inh -8.
Cc1ccc(C(CNS(=O)(=O)c2ccc([N+](=O)[O-])cc2)N2CCN(C)CC2)cc1 (stereo unspecified) was read as tim23-1 inh -11, SUMO Mot1 rescue 42, PfHsp90 set2 9, TIM10 inh -3 and tim10-1 inh 0.
`O=C1c2ccccc2-c2nnc(-c3ccc(O)cc3)cc21` gave tim23-1 inh 17, SUMO Mot1 rescue -42, PfHsp90 set2 9, TIM10 inh 50*, tim10-1 inh 27 and TIM10 conf 31*.
Screening S=C(NCc1ccc(Cl)cc1)Nc1ccccc1 returned tim23-1 inh 24, SUMO Mot1 rescue 17, PfHsp90 set2 -4, TIM10 inh 42*, tim10-1 inh 32 and TIM10 conf 30.
`C[C@H](CO)N1C[C@H](C)[C@@H](CN(C)S(=O)(=O)c2cccs2)Oc2ccc(NC(=O)Cn3cnnn3)cc2C1=O` gave tim23-1 inh 11, PfHsp90 set2 10, TIM10 inh -5 and tim10-1 inh 1.
For CCOC(=O)c1ccc(NC(=O)c2c(N)n(Cc3ccccc3)c(=O)[nH]c2=O)cc1 the results were tim23-1 inh -12, SUMO Mot1 rescue 5, PfHsp90 set2 5, TIM10 inh 98*, tim10-1 inh -15 and TIM10 conf -16.
O=C1c2ccccc2C(=O)C1c1nccc2ccccc12 was read as tim23-1 inh 21, SUMO Mot1 rescue -12, PfHsp90 set2 12, TIM10 inh 49*, tim10-1 inh 6 and TIM10 conf 47*.
For CN(CC(=O)Nc1ccc(Cl)cc1)CC(=O)Nc1cccc(Br)c1 the results were tim23-1 inh -14, SUMO Mot1 rescue -4, PfHsp90 set2 6, TIM10 inh 28 and tim10-1 inh 18.
CC1CCCCN1C(=S)NC(=O)c1ccco1 (stereo unspecified) was read as tim23-1 inh 11, SUMO Mot1 rescue 8, PfHsp90 set2 -7, TIM10 inh -6 and tim10-1 inh 14.
For C/C(=N\Nc1nccnc1Cl)c1ccc(O)c(C)c1 the results were tim23-1 inh 8, SUMO Mot1 rescue -11, PfHsp90 set2 -2, TIM10 inh -7 and tim10-1 inh -8.
Screening C=CCNC(=S)N/N=C(\C)c1cccc(OC)c1 returned tim23-1 inh 44, PfHsp90 set2 -10, TIM10 inh 41*, tim10-1 inh 27 and TIM10 conf 20.
Screening Cc1nc2ccc(NC(=O)c3ccccc3)cc2s1 returned tim23-1 inh 30, SUMO Mot1 rescue -2, PfHsp90 set2 12, TIM10 inh 44*, tim10-1 inh -5 and TIM10 conf 7.
Screening CC(C)(C)[C@@H]1COC(=O)[C@@H](Cc2ccc(F)cc2)C/C=C\C[C@H](CC(=O)N(CCO)Cc2ccccc2)C(=O)N1 returned tim23-1 inh 16, SUMO Mot1 rescue 32, PfHsp90 set2 11, TIM10 inh 0 and tim10-1 inh 12.
For N#Cc1ccc(C#Cc2ccc3oc4ccccc4c(=O)c3c2)cc1 the results were tim23-1 inh -4, SUMO Mot1 rescue -14, PfHsp90 set2 -16, TIM10 inh -1 and tim10-1 inh -3.
`C/C=C/C1=CC(=O)C[C@H](c2ccc3c(c2)OCO3)C1` gave tim23-1 inh -10, SUMO Mot1 rescue 21, PfHsp90 set2 11, TIM10 inh -5 and tim10-1 inh -4.
`CC(C)COP(=O)(c1ccc(N(C)C)cc1)C(O)c1ccc(Br)cc1` (stereo unspecified) gave tim23-1 inh 26, SUMO Mot1 rescue 2, PfHsp90 set2 3, TIM10 inh 42*, tim10-1 inh 27 and TIM10 conf 35*.
`Nc1ccccc1NC(=O)NC(=O)c1ccccc1` gave tim23-1 inh 6, SUMO Mot1 rescue -28, PfHsp90 set2 -3, TIM10 inh -6 and tim10-1 inh -8.
`CSc1ccc(CN2CCCN(C)CC2)cc1` gave tim23-1 inh -10, SUMO Mot1 rescue 53, PfHsp90 set2 19, TIM10 inh -8 and tim10-1 inh -10.
For CSC1=NC(=O)/C(=C/c2ccc(SC)cc2)S1 the results were tim23-1 inh 24, SUMO Mot1 rescue 55, TIM10 inh 49*, tim10-1 inh 24 and TIM10 conf 21.

Assay outcomes: PubChem, several laboratories
